From PubChem BioAssay AID1159580 (chemical genetic matrix, 2015)
Several values for one entry are separate records, joined by “and”; a condition that tells them apart may be missing. Identical values can stand only once. About 2,000 (36%) of roughly 5,500 compounds were called active. Not shown: some 18% with an inconclusive outcome. Rule as the data show it: active = normalized growth mostly below about 0.91 (no sharp cut-off); inconclusive = no clear call, values can overlap the other calls; inactive = mostly above about 0.92. Some of the results follow.

Experiment: chemical genetic growth profiling, strain panel (AID 1159580);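 also: tested at 20 µM; growth read once vehicle control cultures reached saturation at 30 °C; 1 = growth at the plate median or of vehicle wells; lower values mean less growth of the strain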
Conditions: growth OD

Measured: normalized growth

CCOC(=O)C1=C(C)NC(C)=C(C(=O)OC)C1c1cccc([N+](=O)[O-])c1 (stereo unspecified)
inactive: S. cerevisiae deletion strains, locus YJL187C, strain SWE1, active compounds read low 1.01 | S. cerevisiae deletion strains, locus YJR043C, strain POL32, active compounds read low 1.01 | S. cerevisiae deletion strains, locus YJR075W, strain HOC1, active compounds read low 0.995 and 0.989 | S. cerevisiae deletion strains, locus YKL009W, strain mrt4, active compounds read low 1.01 | S. cerevisiae deletion strains, locus YKL068W, active compounds read low 0.996 | S. cerevisiae deletion strains, locus YKL085W, strain MDH1 (second series), active compounds read low 0.997 | S. cerevisiae deletion strains, locus YKL085W, strain MDH1, active compounds read low 0.997 | S. cerevisiae deletion strains, locus YKL160W, strain elf1, active compounds read low 1.01 | S. cerevisiae deletion strains, locus YKL190W, strain CNB1, active compounds read low 0.99 | S. cerevisiae deletion strains, locus YKR001C, strain vps1, active compounds read low 1 | S. cerevisiae deletion strains, locus YKR026C, strain gcn3, active compounds read low 0.999 | S. cerevisiae deletion strains, locus YKR091W, strain srl3, active compounds read low 1 | S. cerevisiae deletion strains, locus YLL001W, strain dnm1, active compounds read low 1.02 | S. cerevisiae deletion strains, locus YLL026W, active compounds read low 1 | S. cerevisiae deletion strains, locus YLL041C, strain sdh2, active compounds read low 1.02 | S. cerevisiae deletion strains, locus YLR027C, strain aat2, active compounds read low 1.01 | S. cerevisiae deletion strains, locus YLR039C, strain RIC1, active compounds read low 0.968 | S. cerevisiae deletion strains, locus YLR058C, strain SHM2, active compounds read low 0.999 | S. cerevisiae deletion strains, locus YLR102C, strain apc9, active compounds read low 1 | S. cerevisiae deletion strains, locus YLR221C, strain rsa3, active compounds read low 1.01 | S. cerevisiae deletion strains, locus YLR258W, strain gsy2, active compounds read low 1.01 | S. cerevisiae deletion strains, locus YLR262C, strain YPT6 (second series), active compounds read low 0.959 | S. cerevisiae deletion strains, locus YLR262C, strain YPT6, active compounds read low 0.946 | S. cerevisiae deletion strains, locus YLR268W, strain sec22, active compounds read low 0.984 | S. cerevisiae deletion strains, locus YLR320W, strain mms22, active compounds read low 1 | S. cerevisiae deletion strains, locus YLR330W, strain CHS5, active compounds read low 1.01 | S. cerevisiae deletion strains, locus YLR342W, strain FKS1 (second series), active compounds read low 1.01 | S. cerevisiae deletion strains, locus YLR342W, strain FKS1, active compounds read low 1.01 | S. cerevisiae deletion strains, locus YLR357W, strain rsc2, active compounds read low 1.02 | S. cerevisiae deletion strains, locus YLR370C, strain arc18, active compounds read low 1.01 | S. cerevisiae deletion strains, locus YLR371W, strain rom2, active compounds read low 1.01 | S. cerevisiae deletion strains, locus YLR384C, strain iki3, active compounds read low 0.998 | S. cerevisiae deletion strains, locus YLR418C, strain cdc73, active compounds read low 0.967 | S. cerevisiae deletion strains, locus YML016C, strain PPZ1, active compounds read low 1 | S. cerevisiae deletion strains, locus YML032C, strain rad52, active compounds read low 1.02 | S. cerevisiae deletion strains, locus YML120C, strain ndi1, active compounds read low 1.01 | S. cerevisiae deletion strains, locus YML124C, strain tub3, active compounds read low 1 | S. cerevisiae deletion strains, locus YMR058W, strain fet3, active compounds read low 1.02 | S. cerevisiae deletion strains, locus YMR078C, strain ctf18, active compounds read low 0.999 | S. cerevisiae deletion strains, locus YMR125W, strain sto1, active compounds read low 1.01 | S. cerevisiae deletion strains, locus YMR129W, active compounds read low 0.999 | S. cerevisiae deletion strains, locus YMR205C, strain PFK2, active compounds read low 0.991 | S. cerevisiae deletion strains, locus YMR223W, strain ubp8, active compounds read low 1.01 | S. cerevisiae deletion strains, locus YMR231W, strain pep5, active compounds read low 1.01 | S. cerevisiae deletion strains, locus YMR263W, strain SAP30, active compounds read low 1.01 and 0.981 | S. cerevisiae deletion strains, locus YMR307W, strain GAS1, active compounds read low 0.931 | S. cerevisiae deletion strains, locus YNL067W, strain RPL9B, active compounds read low 0.996 | S. cerevisiae deletion strains, locus YNL071W, strain lat1, active compounds read low 1.01 | S. cerevisiae deletion strains, locus YNL128W, strain TEP1, active compounds read low 0.994 and 1.01 | S. cerevisiae deletion strains, locus YNL153C, strain GIM3, active compounds read low 0.999 and 0.961 | S. cerevisiae deletion strains, locus YNL209W, strain ssb2, active compounds read low 1.01 | S. cerevisiae deletion strains, locus YNL224C, strain SQS1, active compounds read low 0.979 | S. cerevisiae deletion strains, locus YNL233W, strain BNI4, active compounds read low 0.995 | S. cerevisiae deletion strains, locus YNL248C, strain rpa49, active compounds read low 1.01 | S. cerevisiae deletion strains, locus YNL250W, strain rad50, active compounds read low 1.01 | S. cerevisiae deletion strains, locus YNL271C, strain bni1, active compounds read low 1.01 | S. cerevisiae deletion strains, locus YNL298W, strain CLA4, active compounds read low 1.02 | S. cerevisiae deletion strains, locus YNL307C, strain MCK1, active compounds read low 1.01 | S. cerevisiae deletion strains, locus YNL322C, strain KRE1 (second series), active compounds read low 1.01 | S. cerevisiae deletion strains, locus YNL322C, strain KRE1, active compounds read low 1 and 0.995 | S. cerevisiae deletion strains, locus YNR049C, strain mso1, active compounds read low 1.01 | S. cerevisiae deletion strains, locus YNR052C, strain pop2, active compounds read low 1.01 | S. cerevisiae deletion strains, locus YOL006C, strain TOP1, active compounds read low 1.01 | S. cerevisiae deletion strains, locus YOL012C, strain htz1 0.79 | S. cerevisiae deletion strains, locus YOL147C, strain pex11, active compounds read low 1.01 | S. cerevisiae deletion strains, locus YOR001W, strain rrp6, active compounds read low 1.03 | S. cerevisiae deletion strains, locus YOR061W, strain CKA2, active compounds read low 0.988 | S. cerevisiae deletion strains, locus YOR069W, strain VPS5, active compounds read low 0.997 | S. cerevisiae deletion strains, locus YOR070C, strain gyp1, active compounds read low 1.01 | S. cerevisiae deletion strains, locus YOR080W, strain dia2, active compounds read low 1.01 | S. cerevisiae deletion strains, locus YOR083W, strain WHI5, active compounds read low 1 | S. cerevisiae deletion strains, locus YOR106W, strain vam3, active compounds read low 1.01 | S. cerevisiae deletion strains, locus YOR136W, strain idh2, active compounds read low 1.02 | S. cerevisiae deletion strains, locus YOR144C, strain elg1, active compounds read low 1 | S. cerevisiae deletion strains, locus YOR184W, strain ser1, active compounds read low 1.01 | S. cerevisiae deletion strains, locus YOR265W, strain rbl2, active compounds read low 1 | S. cerevisiae deletion strains, locus YOR270C, strain vph1, active compounds read low 1.03 | S. cerevisiae deletion strains, locus YOR290C, strain snf2, active compounds read low 1.01 | S. cerevisiae deletion strains, locus YOR316C, strain cot1, active compounds read low 1 | S. cerevisiae deletion strains, locus YPL051W, strain arl3, active compounds read low 1 | S. cerevisiae deletion strains, locus YPL055C, strain LGE1, active compounds read low 0.95 and 1 | S. cerevisiae deletion strains, locus YPL078C, strain atp4, active compounds read low 1.03 | S. cerevisiae deletion strains, locus YPL106C, strain sse1, active compounds read low 1.04 | S. cerevisiae deletion strains, locus YPL240C, strain hsp82, active compounds read low 1.01 | S. cerevisiae deletion strains, locus YPL241C, strain CIN2, active compounds read low 0.977 | S. cerevisiae deletion strains, locus YPR119W, strain clb2, active compounds read low 1 | S. cerevisiae deletion strains, locus YPR141C, strain kar3, active compounds read low 1 | S. cerevisiae deletion strains, locus YPR163C, strain tif3, active compounds read low 1.01 | S. cerevisiae deletion strains, locus YPR167C, strain met16, active compounds read low 0.998 | S. cerevisiae deletion strains, strain wtn01, active compounds read low 0.987 | S. cerevisiae strains, strain wild type, active compounds read low 0.982
